Assay [1] can be described thus: small molecules captured by biotinylated probe aFSTL3 – biochemical, small-molecule microarray, fluorescence 635/667, stem cell growth factor project, primary screen (AID 1064).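 Note: measures binding of the biotinylated anti-FSTL3 antibody to printed compounds.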 The note with it: higher = more signal.
The nature of assay [2]: binders from COS7 lysate, DM2A8 probe, primary screen, torsin A project, cell lysate, small-molecule microarray, fluorescence 635/667 (AID 1065). The note with it: higher = more signal, COS7 lysate expressing mutant human TOR1A.
Assay [3] in a line: small molecules captured by biotinylated probe aFGF2 – biochemical, small-molecule microarray, fluorescence 635/667, stem cell growth factor project, primary screen (AID 1067).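 Note: measures binding of biotinylated aFGF2 protein to printed compounds on slides; z-score merges feature fluorescence and signal-to-noise across triplicate slides.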 As to conditions: higher = more signal.
Assay [4] is described as follows: small molecules captured by biotinylated probe aFGF10 – biochemical, small-molecule microarray, fluorescence 635/667, stem cell growth factor project, primary screen (AID 1071).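 Note: score merges 667 nm spot intensity and signal to noise from triplicate slides.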 The note with it: higher = more signal.
The target of assay [5] is Neurogenic locus notch homolog protein 2 (Homo sapiens) (UniProt Q04721). The assay can be described thus: small molecules binding Notch2 protein – biochemical, small-molecule microarray, 635 nm fluorescence, stem cell growth factors, primary screen (AID 1073). As to conditions: higher = more signal.
Assay [6] addresses Pro-neuregulin-1, membrane-bound isoform (Homo sapiens) (UniProt Q02297). The assay can be described thus: small molecules binding neuregulin-1 protein – biochemical, small-molecule microarray, fluorescence 635/667, psychiatric disease protein project, primary screen (AID 1075).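 Note: score combines 667 nm spot fluorescence with signal to noise.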 As to conditions: NRG1 binding, 635 nm fluorescence, higher = more signal.
The test system of assay [7] is Neuregulin-1 EGF-like domain. Briefly: small molecules binding NRG1 EGF domain – biochemical, small-molecule microarray, 635 nm fluorescence, primary screen (AID 1081).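 Note: binding of the protein to compounds printed on small-molecule microarray slides.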 As to conditions: higher = more signal.
The nature of assay [8]: FRG1 expression reporter modulators in myotubes – cell-based, C2C12 myotubes, firefly/Renilla luciferase, luminescence, FRG1 inhibition for FSHD, primary screen (AID 1084). The note with it: FRG1 promoter luciferase, higher = more signal, called active from +8 up or from −8 down.
The nature of assay [9]: small molecules captured by biotinylated probe aFST – biochemical, small-molecule microarray, fluorescence 635/667, stem cell growth factor project, primary screen (AID 1086).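 Note: score merges 667 nm fluorescence with signal-to-noise of each printed compound spot.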 As to conditions: higher = more signal.
Assay [10] can be described thus: binders of probe aHhip on microarray, primary screen, stem cell growth factor project, biochemical, small-molecule microarray, fluorescence 635/667 (AID 1087).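 Note: score merges spot fluorescence at 667nm with spot signal to noise ratio.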 As to conditions: higher = more signal.
Assay [11] relates to PRMT1 (protein arginine N-methyltransferase 1). The assay can be described thus: small molecules binding arginine methyltransferase PRMT1 – biochemical, small-molecule microarray, 635 nm fluorescence, primary screen (AID 1088).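 Note: binding of Prmt1 protein to compounds spotted on small-molecule microarray slides.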 As to conditions: higher = more signal.
Assay [12] is described as follows: growth effects on S. cerevisiae YJM789 – YJM789 clinical isolate, OD600, 24 h, basal, primary screen (AID 1089).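 Note: growth of clinical yeast isolate S. cerevisiae YJM 789 seeded 1000 cells per well; test concentration not given here.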 As to conditions: higher = more signal, called active from +8 up or from −8 down.
A short description of assay [13]: S. pombe growth modifiers, basal conditions – strain 972, OD600, 24 h, no modulator, primary screen (AID 1090).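 Note: basal condition with compound alone and no growth modifier present; test concentration not given here.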 The note with it: S. pombe 972 growth, higher = more signal, called active from +8 up or from −8 down.
A short description of assay [14]: budding yeast growth modifiers under rapamycin – strain BY4716, OD600, 96 h, primary screen (AID 1091). Note: test concentration not given here. As to conditions: S. cerevisiae BY4716 + rapamycin, higher = more signal, called active from +8 up or from −8 down.
The target in assay [15] is Torsin-1A-interacting protein 2 (Homo sapiens) (UniProt Q8NFQ8). Briefly: small molecules binding lysate-expressed LULL1 – cell lysate, human LULL1 lysate, 635/667 nm fluorescence, primary screen (AID 1092).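 Note: probe is lysate of COS7 cells overexpressing human LULL1; score merges per-feature 667 nm fluorescence with signal-to-noise.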 The note with it: small-molecule microarray, hLULL1 lysate binding, 635 nm fluorescence; higher = more signal.
A short description of assay [16]: optical density change of DRC41 E. coli – strain DRC41, OD650, 24 h, E. coli filamentation project, primary screen (AID 1093).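 Note: MC1000 strain lacking acrAB efflux and sulA so SOS filamentation is blocked; test concentration not given here.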 As to conditions: E. coli DRC41 growth, higher = more signal, called active from +8 up or from −8 down.
Assay [17] in a line: probe aLefty2 binding to arrayed compounds – biochemical, biotinylated probe, 635/667 nm fluorescence, primary screen (AID 1094).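 Note: score merges spot fluorescence near 667 nm with spot signal-to-noise ratio.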 As to conditions: small-molecule microarray, higher = more signal.
Assay [18] relates to Noggin (protein binding on small-molecule microarray). Briefly: small molecules binding Noggin protein – biochemical, 635/667 nm fluorescence, primary screen (AID 1095).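 Note: score merges 667 nm feature fluorescence with signal to noise over triplicate slides.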 As to conditions: 635 nm fluorescence, higher = more signal.
Assay [19] addresses Neurogenic locus notch homolog protein 3 (Homo sapiens) (UniProt Q9UM47). The assay can be described thus: small molecules binding NOTCH3 protein – biochemical, 635/667 nm fluorescence, primary screen (AID 1096). As to conditions: small-molecule microarray, 635 nm fluorescence, higher = more signal.
The nature of assay [20]: probe aEGFR binding to arrayed compounds – biochemical, biotinylated probe, 635/667 nm fluorescence, primary screen (AID 1097).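 Note: probe is a biotinylated anti-EGFR antibody binding compounds printed on slides; score combines fluorescence near 667 nm and signal to noise of each spot.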 The note with it: small-molecule microarray, higher = more signal.

Activity calls are given as the source filed them.

Chain of Neurogenic locus notch homolog protein 3 (Homo sapiens) (Q9UM47 whole entry, looked up): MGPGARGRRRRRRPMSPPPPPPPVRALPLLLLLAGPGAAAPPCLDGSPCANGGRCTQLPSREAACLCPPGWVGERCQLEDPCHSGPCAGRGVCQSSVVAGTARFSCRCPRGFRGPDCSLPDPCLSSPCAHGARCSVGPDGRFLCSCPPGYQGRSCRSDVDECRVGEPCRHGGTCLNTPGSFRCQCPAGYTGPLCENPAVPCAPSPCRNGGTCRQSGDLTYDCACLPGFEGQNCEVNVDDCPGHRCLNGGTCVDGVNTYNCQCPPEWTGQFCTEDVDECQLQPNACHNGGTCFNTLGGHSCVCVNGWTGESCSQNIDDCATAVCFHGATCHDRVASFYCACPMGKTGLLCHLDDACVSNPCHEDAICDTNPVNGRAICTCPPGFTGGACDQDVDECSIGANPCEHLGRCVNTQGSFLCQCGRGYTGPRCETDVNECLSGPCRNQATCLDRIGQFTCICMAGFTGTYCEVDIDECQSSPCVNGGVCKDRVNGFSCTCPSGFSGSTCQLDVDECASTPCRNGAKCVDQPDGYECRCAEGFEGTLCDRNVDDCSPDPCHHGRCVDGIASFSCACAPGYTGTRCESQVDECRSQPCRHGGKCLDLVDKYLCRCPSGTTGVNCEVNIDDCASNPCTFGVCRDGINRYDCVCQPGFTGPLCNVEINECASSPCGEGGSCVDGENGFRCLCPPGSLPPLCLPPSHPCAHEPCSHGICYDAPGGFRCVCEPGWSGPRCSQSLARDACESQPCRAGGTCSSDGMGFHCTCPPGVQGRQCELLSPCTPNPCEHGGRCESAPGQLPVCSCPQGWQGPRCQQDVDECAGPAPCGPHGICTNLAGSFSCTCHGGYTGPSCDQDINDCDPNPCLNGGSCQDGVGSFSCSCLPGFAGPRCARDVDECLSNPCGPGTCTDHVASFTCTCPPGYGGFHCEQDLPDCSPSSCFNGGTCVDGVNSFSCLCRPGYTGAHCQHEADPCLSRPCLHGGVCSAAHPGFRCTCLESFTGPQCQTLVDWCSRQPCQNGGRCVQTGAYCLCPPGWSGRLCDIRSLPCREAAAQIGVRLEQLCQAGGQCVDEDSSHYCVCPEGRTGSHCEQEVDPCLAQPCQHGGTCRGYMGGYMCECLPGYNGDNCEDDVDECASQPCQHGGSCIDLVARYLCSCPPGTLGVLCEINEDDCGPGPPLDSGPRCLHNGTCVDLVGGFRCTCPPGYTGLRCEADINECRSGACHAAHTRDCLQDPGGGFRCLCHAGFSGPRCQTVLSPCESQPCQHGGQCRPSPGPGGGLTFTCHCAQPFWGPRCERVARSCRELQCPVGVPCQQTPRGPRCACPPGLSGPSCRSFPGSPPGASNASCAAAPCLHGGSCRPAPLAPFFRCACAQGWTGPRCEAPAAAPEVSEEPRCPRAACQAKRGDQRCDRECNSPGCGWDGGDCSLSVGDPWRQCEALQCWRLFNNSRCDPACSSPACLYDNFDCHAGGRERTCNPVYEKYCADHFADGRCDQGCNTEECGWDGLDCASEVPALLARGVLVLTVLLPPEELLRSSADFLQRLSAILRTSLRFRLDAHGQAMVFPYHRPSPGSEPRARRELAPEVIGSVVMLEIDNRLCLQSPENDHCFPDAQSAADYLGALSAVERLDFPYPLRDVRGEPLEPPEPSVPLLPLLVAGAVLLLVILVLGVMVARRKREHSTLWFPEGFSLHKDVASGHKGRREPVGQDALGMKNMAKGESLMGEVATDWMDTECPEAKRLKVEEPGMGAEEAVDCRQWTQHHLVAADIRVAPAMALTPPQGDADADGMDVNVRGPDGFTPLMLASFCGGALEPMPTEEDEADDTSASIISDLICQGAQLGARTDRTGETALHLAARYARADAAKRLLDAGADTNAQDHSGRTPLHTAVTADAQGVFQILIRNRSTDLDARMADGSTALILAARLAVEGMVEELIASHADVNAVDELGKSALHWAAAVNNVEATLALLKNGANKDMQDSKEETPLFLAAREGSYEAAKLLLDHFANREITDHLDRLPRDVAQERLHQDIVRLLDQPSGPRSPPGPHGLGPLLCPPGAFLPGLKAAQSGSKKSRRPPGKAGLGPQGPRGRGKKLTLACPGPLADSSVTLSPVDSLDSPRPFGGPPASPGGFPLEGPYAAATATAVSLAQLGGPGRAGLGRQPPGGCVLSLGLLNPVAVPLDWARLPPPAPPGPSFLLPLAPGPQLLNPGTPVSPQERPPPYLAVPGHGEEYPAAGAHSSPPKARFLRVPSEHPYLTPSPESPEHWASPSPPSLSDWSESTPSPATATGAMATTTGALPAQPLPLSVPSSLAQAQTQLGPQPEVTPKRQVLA
Chain of Torsin-1A-interacting protein 2 (Homo sapiens) (Q8NFQ8 whole entry, looked up): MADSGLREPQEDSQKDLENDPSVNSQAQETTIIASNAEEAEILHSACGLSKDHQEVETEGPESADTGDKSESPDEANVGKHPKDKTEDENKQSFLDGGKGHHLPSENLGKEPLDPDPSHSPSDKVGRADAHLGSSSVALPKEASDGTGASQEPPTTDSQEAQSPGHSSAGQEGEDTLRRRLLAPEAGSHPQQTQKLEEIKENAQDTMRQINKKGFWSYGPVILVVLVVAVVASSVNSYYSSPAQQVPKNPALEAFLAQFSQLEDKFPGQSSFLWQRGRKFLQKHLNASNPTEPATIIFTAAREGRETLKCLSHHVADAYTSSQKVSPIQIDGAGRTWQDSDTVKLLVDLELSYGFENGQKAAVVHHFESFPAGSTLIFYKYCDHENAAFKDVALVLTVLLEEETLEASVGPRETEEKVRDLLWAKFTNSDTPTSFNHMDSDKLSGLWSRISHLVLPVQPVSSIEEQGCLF
Chain of Pro-neuregulin-1, membrane-bound isoform (Homo sapiens) (Q02297 whole entry, looked up, the tested form may be a part, canonical isoform): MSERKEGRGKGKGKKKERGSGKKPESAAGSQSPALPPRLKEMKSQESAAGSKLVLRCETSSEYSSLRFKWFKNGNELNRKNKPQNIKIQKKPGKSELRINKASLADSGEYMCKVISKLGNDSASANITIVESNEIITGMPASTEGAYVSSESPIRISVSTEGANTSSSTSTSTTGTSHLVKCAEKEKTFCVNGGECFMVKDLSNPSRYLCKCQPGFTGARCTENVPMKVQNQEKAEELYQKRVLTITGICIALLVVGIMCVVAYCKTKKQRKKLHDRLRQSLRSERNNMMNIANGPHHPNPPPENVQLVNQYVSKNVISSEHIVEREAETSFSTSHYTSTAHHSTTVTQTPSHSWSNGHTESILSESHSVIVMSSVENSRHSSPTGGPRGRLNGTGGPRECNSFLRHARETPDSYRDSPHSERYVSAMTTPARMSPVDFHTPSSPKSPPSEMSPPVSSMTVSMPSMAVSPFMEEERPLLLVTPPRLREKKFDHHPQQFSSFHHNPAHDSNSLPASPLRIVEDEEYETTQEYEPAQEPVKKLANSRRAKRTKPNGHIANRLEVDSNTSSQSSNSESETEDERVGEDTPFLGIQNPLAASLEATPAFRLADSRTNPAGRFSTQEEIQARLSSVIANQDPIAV

Take `NCCCCCNC(=O)[C@H]1C[C@H]2C(=O)N[C@@H](Cc3ccccc3)C(=O)N2[C@H]1c1cccc(OCCO)c1`: the composite z-score stood at 2.24 in assay [1]; 0.387 in [2]; 0.0364 in assay [3]; 0.116 in assay [4]; 0.352 in assay [5]; 2.05 in assay [6]. Moreover, the composite z-score in assay [7] came out at 0.408; in assay [9], 1.04; in assay [10], 0.705; in [11], 0.788; in assay [15], 1.6; in assay [17] it was 0.662. In addition, the values for the composite z-score in [18], in assay [19] and in assay [20] were -0.0079, 0.478 and 0.0115, respectively. Moreover, the z-score in [8] is 1.27 (inactive); in assay [12], 0.693 (inactive); in assay [13], -1.42 (inactive); in [14] it was -0.763 (inactive); in [16], 0.631 (inactive).
In the case of `CCCNC(=O)[C@@]1(Sc2ccc(C)cc2)CC(=O)N(Cc2ccccc2C(F)(F)F)[C@@H]1c1ccc(CO)cc1I`, the composite z-score is -0.0981 in assay [1]; 2.46 in assay [2]; -0.0583 in assay [3]; -0.0686 in assay [4]; 0.267 in [5]; 1.22 in assay [6]. Moreover, the composite z-score in [7] was 1.07; in assay [9], 0.574; in assay [10], -0.0346; in [11], 1.53; in assay [15], 2.19; in assay [17], -0.0125. Moreover, the values for the composite z-score in [18], in assay [19] and in assay [20] were 0.932, 0.958 and -0.0435, respectively. Also, the z-score is -0.267 (inactive) in assay [8]; -0.36 (inactive) in [12]; -2.45 (inactive) in assay [13]; 0.283 (inactive) in assay [14]; -1.57 (inactive) in [16].
`CO[C@H]1O[C@H](CO)[C@@H](OC(=O)Nc2cccc(F)c2)[C@H](OC(=O)Nc2ccccc2)[C@H]1OC(=O)Nc1ccccc1`: the composite z-score in [1] was -0.246; in [2], 1.35; in assay [3], 0.0664; in [4], 0.466; in [5], 1.07; in [6], 0.981. Moreover, the composite z-score in assay [7] is 1.36; in assay [9], 0.724; in assay [10] it was -0.191; in assay [11], 1.54; in [15], 3.37; in [17], -0.0285. For the same molecule, the figures for the composite z-score in assay [18], in [19] and in [20] were 0.828, 1.11 and 0.0778, respectively. For the same molecule, the z-score was 0.746 (inactive) in assay [8]; 1.63 (inactive) in assay [12]; 1.1 (inactive) in [13]; 5.68 (inactive) in [14]; -0.168 (inactive) in assay [16].
Take `C=CC[C@]1(C(N)=O)COC(c2ccc(OCCCO)cc2)=N1`: the composite z-score in assay [1] is -0.123; in [2] it was 0.38; in assay [3], -0.0407; in [4], 0.282; in assay [5] it was 0.85; in assay [6], 0.0632. The composite z-score in assay [7] was 1.09; in assay [9], 0.418; in assay [10], -0.0645; in [11], 0.322; in assay [15], 1.38; in assay [17] it was 0.301. For the same molecule, the figures for the composite z-score in assay [18], in assay [19] and in [20] were 0.27, -0.769 and -0.139, respectively. Besides, the z-score was -0.25 (inactive) in [8]; 0.924 (inactive) in assay [12]; -1.09 (inactive) in assay [13]; -1.09 (inactive) in assay [14]; 1.27 (inactive) in assay [16].
Turning to `OCC1C=C(/C=C/c2ccccc2)CN1Cc1ccccc1Br` (stereo not given), the composite z-score was -0.337 in assay [1]; 0.422 in [2]; 0.0619 in assay [3]; 0.979 in [4]; 1.42 in [5]; 0.808 in assay [6]. Moreover, the composite z-score was 0.331 in assay [7]; 0.379 in [9]; -0.136 in assay [10]; 0.94 in assay [11]; 1.44 in assay [15]; 0.0265 in [17]. In addition, the figures for the composite z-score in [18], in assay [19] and in assay [20] were 0.876, 0.854 and 0.0339, respectively. The z-score was -1.8 (inactive) in assay [8]; -0.486 (inactive) in assay [12]; -11.3 (active) in assay [13]; -1.4 (inactive) in [14]; 1.58 (inactive) in [16].
Turning to `C=CCN1Cc2ccccc2[C@@H]2OC(c3ccc(OCCCO)cc3)=N[C@]2(CCS(=O)(=O)c2ccccc2)C1=O`, the composite z-score in assay [1] is 0.189; in assay [2], 0.263; in [3] it was -0.04; in assay [4] it was 0.345; in assay [5], 1.55; in assay [6] it was 0.721. In addition, the composite z-score in assay [7] is 1.24; in assay [9], 0.804; in assay [10], -0.191; in assay [11] it was 1.55; in assay [15] it was 3.35; in assay [17] it was 0.0642. The composite z-score in assay [18] is 0.704; in [19], 1.01; in assay [20], -0.0261. Further, the z-score is -3.43 (inactive) in assay [8]; 0.863 (inactive) in assay [12]; 1.45 (inactive) in assay [13]; 3.51 (inactive) in assay [14]; 0.953 (inactive) in assay [16].

These data come from PubChem BioAssay.
